KCNQ2 pot – potentiators of rat KCNQ2 potassium channel; Potassium voltage-gated channel subfamily KQT member 2 (Rattus norvegicus), O88943; CHO-K1 KCNQ2, FluxOR thallium flux fluorescence; hits give high values; B-score at 10 µM; 310,000 compounds, 0.54% hits;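 active means fluorescence ratio B-score at least 3 SD of library B-scores, with initial fluorescence B-score within 3 of them, cut at about 5.3 in these data; same plate scores as AID 2156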;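 further: B-score of peak minus minimum over baseline fluorescence ratio after K+ and Tl+ stimulus; positive B-score means potentiation of KCNQ2 with more thallium influx and brighter signal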
KCNQ2 block – rat KCNQ2 potassium channel inhibitors, primary screen, cell-based, CHO-K1, FluxOR thallium flux, B-score; Potassium voltage-gated channel subfamily KQT member 2 (Rattus norvegicus), O88943; 20 min; hits give low values; B-score at 10 µM; 310,000 compounds, 1.1% hits; AID 2156, 2009;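 active means fluorescence ratio B-score at most minus 3 library SDs, with starting brightness B-score within 2 library SDs, cut at about -5.5 in these data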
KCNQ2 inh conf – rat KCNQ2 potassium channel inhibitors, confirmation, cell-based, thallium flux; shares compounds with KCNQ2 block; KCNQ2-expressing cells, inhibition; hits give low values; activity change, negative = inhibition, % at 10 µM; 1,000 compounds, 57% hits; AID 493025, 2011;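 further: 0% = vehicle wells and values are ratio percent relative to vehicle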
KCNQ1 spec – human KCNQ1 channel inhibition, counter-screen for KCNQ2 inhibitor project, cell-based, FluxOR thallium flux; activity change, negative = inhibition, % at 10 µM; 1,000 compounds, 15% hits; AID 493026, 2011; KCNQ1-expressing cells, FluxOR thallium flux fluorescence; hits give low values; shares compounds with KCNQ2 block;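 active means activity change at least 3 SD of negative controls below their mean in both duplicate wells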;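 further: CHO cells stably transfected with KCNQ1 and depolarized by potassium stimulus; peak minus minimum fluorescence over baseline after thallium addition; 0% = vehicle negative control and -100% = blank without thallium stimulus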
Target sequence (P51787 whole entry, looked up): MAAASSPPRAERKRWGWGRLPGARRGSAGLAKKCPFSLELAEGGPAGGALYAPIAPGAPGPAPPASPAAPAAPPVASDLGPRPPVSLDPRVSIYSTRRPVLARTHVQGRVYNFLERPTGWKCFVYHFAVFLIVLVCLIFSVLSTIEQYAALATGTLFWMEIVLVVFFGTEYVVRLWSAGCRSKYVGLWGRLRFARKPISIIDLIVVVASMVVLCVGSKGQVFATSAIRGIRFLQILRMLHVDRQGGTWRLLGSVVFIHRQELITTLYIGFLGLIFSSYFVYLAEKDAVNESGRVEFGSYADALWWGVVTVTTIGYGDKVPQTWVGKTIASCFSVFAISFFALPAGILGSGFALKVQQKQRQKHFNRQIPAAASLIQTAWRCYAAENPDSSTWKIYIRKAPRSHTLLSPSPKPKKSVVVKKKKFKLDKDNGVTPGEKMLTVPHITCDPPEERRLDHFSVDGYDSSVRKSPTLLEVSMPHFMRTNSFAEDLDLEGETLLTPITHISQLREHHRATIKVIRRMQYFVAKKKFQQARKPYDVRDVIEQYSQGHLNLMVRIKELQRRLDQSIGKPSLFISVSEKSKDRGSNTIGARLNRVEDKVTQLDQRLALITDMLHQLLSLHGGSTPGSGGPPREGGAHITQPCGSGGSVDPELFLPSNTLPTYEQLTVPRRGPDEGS
CHO Tl ctr – thallium flux change in parental CHO cells, counter-screen for KCNQ2 inhibitor project. AID 493029, 2011. shares compounds with KCNQ2 block. hits give low values. 1,000 compounds, 14% hits. activity change, % at 10 µM;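 further: 0% = vehicle negative controls with stimulus buffer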
KCNQ2 patch conf – rat KCNQ2 channel inhibitors, confirmation, cell-based, automated patch clamp, single concentration | calls only at 10 µM | shares compounds with KCNQ2 block | 550 compounds, 49% hits | KCNQ2-expressing cells, automated patch clamp current
* hit, by the source's call; i = inactive; . = no result given; + = active, no number. Shown are actives, neighbours in structure and some others; about 1.6% of the full set was active somewhere. Unless noted, how the calls were made is not given here.

SMILES	KCNQ2 pot	KCNQ2 block	KCNQ2 inh conf	KCNQ1 spec	CHO Tl ctr	others
Cn1nc(C(=O)NCc2ccccc2Cl)c2c1-c1ccccc1S(=O)(=O)C2	0.03	i	.	.	.
CCN1C(=O)N[C@@H](c2cccc(F)c2)C(C(=O)OC)=C1C	0.13	i	.	.	.
O=C(c1ccccc1)c1c(-c2ccccc2)[nH]n(-c2ccccc2)c(=O)c1=O	0.6	i	.	.	.
CC(C)(C)C(=O)NNC(=O)C1CC1(c1ccccc1)c1ccccc1 (stereo not given)	0.21	i	.	.	.
CCc1ccc(NC(=O)c2cccc(C(=O)Nc3ccc(CC)cc3)n2)cc1	0.46	i	.	.	.
COc1ccc(S(=O)(=O)N2CCCC(C(=O)N3CCN(C)CC3)C2)cc1Cl (stereo not given)	.	i	.	.	.
O=C(NC(c1ccccc1)c1ccccc1)c1ccc(=O)[nH]n1	0.82	i	.	.	.
C[C@@H](C(=O)NCCc1ccccc1)N1C(=O)N2CCc3c([nH]c4ccccc34)[C@@]2(C)C1=O	-9.1	-9.1*	.	.	.
Cc1ccc(-c2ccc(/C=N\NC(=O)c3cc4c(ccc5ccccc54)o3)o2)cc1[N+](=O)[O-]	0.08	i	.	.	.
COc1ccc(S(=O)(=O)Nc2ccccc2OC)cc1C	1.6	i	.	.	.
CCOc1ccc(NC(=O)C2CCCN(C)C2)cc1 (stereo not given)	0.13	i	.	.	.
CCN1CCN(S(=O)(=O)c2ccc(Cl)c(C(=O)N(C)Cc3ccc(F)cc3)c2)CC1	0.54	i	.	.	.
COc1cccc(NC(=O)C(NCC2CCCCC2)c2ccccc2)c1 (stereo not given)	-10	-10*	-28%*	i	i	KCNQ2 patch conf=+
Cc1sc(NC(=O)CCl)c(C(=O)c2ccccc2)c1C	0.96	i	.	.	.
CCC(=O)N(CCC(c1ccc(C)cc1)c1ccco1)Cc1ccco1 (stereo not given)	-10	-10*	i	i	i
O=C(CSc1nc2ccccc2c(=O)n1CC1CCCCC1)N1CCOCC1	.	i	.	.	.
CCC(Sc1nc(C)cc(C)n1)C(=O)Nc1nccs1 (stereo not given)	0.19	i	.	.	.
O=C1Nc2ccccc2N(O)N1c1ccc(S(=O)(=O)N2CCOCC2)cc1	0.56	i	.	.	.
COc1cc(C(=O)Nc2cc(-c3ccccc3)[nH]n2)cc(OC)c1OC	-6.6	-6.6*	-25%*	i	i	KCNQ2 patch conf=i
CCNC(=S)N1CCN(Cc2ccc3c(c2)OCO3)CC1	2.3	i	.	.	.
O=C(COc1ccc2ccccc2c1)NNC(=O)Nc1ccccc1F	.	i	.	.	.
O=c1cc(CN2CCN(c3cccc(C(F)(F)F)c3)CC2)nc2sccn12	.	i	.	.	.
CC1CCN(C(C(=O)Nc2ccc3c(c2)OCO3)c2ccccc2)CC1 (stereo not given)	-7	-7*	i	i	i
Cc1onc(C(=O)NC2CCCCC2)c1[N+](=O)[O-]	.	i	.	.	.
CC(=O)Nc1ccc(C(=O)N/N=C/c2cc(Br)cc(Br)c2O)cc1	.	i	.	.	.
SMILES	KCNQ2 pot	KCNQ2 block	KCNQ2 inh conf	KCNQ1 spec	CHO Tl ctr	others
Cc1ccn2c(/C=N/OCc3cccc(F)c3)c(-c3ccc(Cl)cc3)nc2c1	-7.8	-7.8*	-18%*	i	i	KCNQ2 patch conf=i
COc1cccc(-n2c(SCC(=O)NCc3cccs3)nc3ccccc3c2=O)c1	.	i	.	.	.
CCOC(=O)C1(P(=O)(c2ccc(Cl)cc2)c2ccc(Cl)cc2)CCC1	-7.2	-7.2*	-29%*	i	i	KCNQ2 patch conf=+
Cc1ccc(CN2C(=O)C(C)Nc3ncnc(N4CCN(c5ccccn5)CC4)c32)cc1 (stereo not given)	.	i	.	.	.
O=C(c1ccco1)N(CCC(c1ccccc1)c1ccco1)Cc1ccc(F)cc1 (stereo not given)	-7.8	-7.8*	-46%*	-46%*	-42%*	KCNQ2 patch conf=+
C=CCn1c(=O)c(C(=O)NCCc2ccccc2)c(O)c2ccccc21	-6.9	-6.9*	i	i	i
CC1CCC(=C(C#N)c2nc(-c3cc4ccccc4oc3=O)cs2)CC1 (stereo not given)	-8.5	-8.5*	i	i	i
COc1ccc(-c2cc(C(=O)Nc3ccccc3N3CCOCC3)c3ccccc3n2)cc1OC	-8.2	-8.2*	-38%*	-35%*	-28%*	KCNQ2 patch conf=+
CC(C)N(C(=O)c1nn(C)c2c1CSc1ccccc1-2)C1CCCCC1	-8.7	-8.7*	-26%*	i	i	KCNQ2 patch conf=i
COc1cccc(C(=O)N2CCN(Cc3nc(CC4CC4)no3)CC2)c1	0.31	i	.	.	.
CCOc1ccc2[nH]c(=O)c(C(c3nnnn3C3CCCCC3)N3CCN(CC)CC3)cc2c1 (stereo not given)	0.77	i	.	.	.
Cc1csc2nc(CNC(=O)C3CCCCC3)cn12	-8.8	-8.8*	i	i	i
CC1CN(S(=O)(=O)c2cc(C(=O)N(CCc3ccccc3)Cc3ccccc3)ccc2Cl)CC(C)O1 (stereo not given)	-7.2	-7.2*	i	i	i
CC(=O)Oc1cccc(N2C(=O)c3ccc(C(=O)Nc4c[nH]c(=O)[nH]c4=O)cc3C2=O)c1	.	i	.	.	.
Cc1ccc(C)c(SCC(=O)c2ccc[nH]2)c1	.	i	.	.	.
COc1cccc(C2=Nn3c(nnc3-c3ccccc3O)SC2)c1	.	i	.	.	.
CCC(=O)N1CCN(c2ccccc2NC(=O)COc2cccc(C)c2)CC1	-10	-10*	-28%*	i	i	KCNQ2 patch conf=+
Cc1ccc(CN(C)C(=O)c2ccc3c(c2)NC(=O)CS3)o1	0.47	i	.	.	.
Nc1[nH]n2c(=O)cc(-c3ccccc3)nc2c1N=Nc1ccc(S(N)(=O)=O)cc1	1.4	i	.	.	.
Cc1cc(C)n(-c2nc3ccccc3c(=O)n2OCc2ccc(Cl)cc2)n1	-7.6	-7.6*	i	i	i
O=C(COc1ccccc1)N1CCN(C(=O)c2ccccc2F)CC1	.	i	.	.	.
O=C(CCS(=O)(=O)c1ccc(Br)cc1)NCc1ccco1	0.01	i	.	.	.
COc1ccccc1CNS(=O)(=O)CCNC(=O)c1ccccc1	0.55	i	.	.	.
Cc1c(-c2ccccn2)c(=O)[nH]n1-c1ccc(F)cc1	.	i	.	.	.
Cc1cc(C)cc(OCC(=O)Nc2ccccc2N2CCCCC2)c1	.	i	.	.	.
CCN(CC(=O)Nc1ccc(NC(C)=O)cc1)C(=O)CCCc1nc2ccccc2c(=O)[nH]1	.	i	.	.	.
CC(=O)N(CCC1(c2ccc(C)cc2)CCOC(C(C)C)C1)Cc1ccco1 (stereo not given)	-6	-6*	.	.	.
CCN(CC)C(=O)CSc1nc2ccccc2c(=O)n1CC	0.8	i	.	.	.
O=C(Cc1ccccc1)NNC(=O)Cc1ccccc1	.	i	.	.	.

Compound activity: PubChem BioAssay, Johns Hopkins Ion Channel Center
